# Laboratory results: PubChem BioAssay (Tox21)
# Inconclusive results are not listed. Values without a mark were called inactive. Calls follow the shape of the dose curve; as a rule, active = well fitted cell-killing curve with a large enough effect in the repeat runs; inconclusive = weak or mixed curves, or effect the other way; inactive = flat fitted curve, though single readings scatter.
# Test: qHTS RealTime-Glo MT Cell Viability Assay in HEK293 cells - 8 hour (AID 1224887); also: top concentration of the series differs between compounds; nearly all actives have a fitted effect of over 50% in size
# Settings: RealTime-Glo luminescence; series mostly up to 76.8 µM; activity change, negative = cytotoxicity: at the top concentration
# Description: U.S. Tox21 Program National Center for Advancing Translational Sciences [NCATS] NIH Chemical Genomics Center [NCGC] U.S. Environmental Protection Agency [EPA] National Institutes of Environmental Health Sciences [NIEHS] National Toxicology Program [NTP] U.S. Food and Drug Administration [FDA] Tox21 Assay Overview: Measure of cell viability is critical in the cell-base assay. Analysis of cell viability is necessary for the characterization of cell responses to cytotoxic drugs and environmental stress. A RealTime-Glo MT Cell Viability Assay to monitor cell viability in real time of continues cell culture during 40 hours of compound treatment was used to screen Tox21 10K library compounds in Hek293 cells. The RealTime-Glo MT Cell Viability Assay is a nonlytic, homogeneous, bioluminescent method to measure cell viability in real time using a simple, plate-based method. The assay involves adding NanoLuc luciferase and a cell-permeant prosubstrate to cells in culture. Viable cells reduce the proprietary prosubstrate to generate a substrate for NanoLuc luciferase. This substrate diffuses from cells into the surrounding culture medium, where it is rapidly used by the NanoLuc Enzyme to produce a luminescent signal. The signal correlates with the number of viable cells, making the assay well suited for cytotoxicity studies.
# Tox21 Assay Protocol Summary: The mixture of Hek293 cell suspension and reagents were dispensed at 600cells/6 ul/well in 1536-well tissue culture treated black solid bottom plates using a Multidrop dispenser. After the assay plates were incubated at a 37 C/5% CO2 incubator for 5 hours, 23 nL of compounds dissolved in DMSO, positive and negative controls was transferred to the assay plate by a pintool work station. The plates were incubated at 37 C for 40 hours. The luminescence intensity were measured at 0h, 8h, 16h, 24h, 32h and 40h time points using ViewLux plate reader during compound treatment.
# % is scaled to controls: 0 for no effect and ±100 for the full control effect.
row,Compound,"activity change, negative = cytotoxicity"
1,CC(C)c1cccc(O)c1,15.8%
2,CC1=CC(=O)CCC1,5.38%
3,CC(C)CCCCCCN,-0.833%
4,C=CC(=O)N1CCOCC1,-14.7%
5,NC(=O)Nc1nc2ccccc2[nH]1,-2.73%
6,CN(C)CCOC(c1ccc(Cl)cc1)c1ccccn1 (stereo not given),1.32% [at 35.3 µM]
7,CCCCCCCCCCC1CO1 (stereo not given),7.29%
8,C=C[Si](OC)(OC)OC,14.5%
9,COC(=O)C1=C(C)NC(C)=C(C(=O)OCC(C)=O)C1c1ccccc1[N+](=O)[O-] (stereo not given),-1.44% [at 35.3 µM]
10,CCCCN(CCO)CCO,8.37%
11,CCC(C)(C)C1CCC(OC)CC1 (stereo not given),16.9%
12,CC(C)CCCC(C)NCCC(C)C (stereo not given),11.1% [at 35.3 µM]
13,Nc1nc(F)nc2c1ncn2[C@@H]1O[C@H](CO)[C@@H](O)[C@@H]1O,-3.39% [at 35.3 µM]
14,CCN1CCN(c2cc3c(cc2F)c(=O)c(C(=O)O)cn3C2CC2)CC1,-1.14% [at 35.3 µM]
15,C=C(C)C(=O)OCCC(C)OC(=O)C(=C)C (stereo not given),13.3%
16,Cc1ncc(CSSCc2cnc(C)c(O)c2CO)c(CO)c1O,16.2% [at 35.3 µM]
17,CC(C)(C)OC(=O)N1C[C@@H](F)C[C@H]1C(=O)O,-8.46%
18,CCOC(=O)Nc1ccc2c(c1)N(C(=O)CCN1CCOCC1)c1ccccc1S2,-19.5% [at 35.3 µM]
19,O=c1[nH]c2ccccc2c(=O)n1CCCl,-0.059% [at 35.3 µM]
20,CCCOCC(C)OCC(C)O (stereo not given),2.82%

row,Compound,"activity change, negative = cytotoxicity"
1,O=C(O)c1ccccc1S,7.74% [at 35.3 µM]
2,CCCCc1ccc(N)cc1,-8.07%
3,CC(O)CN(CCCN(C)C)CCCN(C)C (stereo not given),7.86%
4,CCCCc1ccc2cccc(S(=O)(=O)O)c2c1,12.2%
5,Oc1cc(O)c2c(c1)O[C@H](c1ccc(O)c(O)c1)[C@H](O)C2,-5.5% [at 35.3 µM]
6,COc1cc(O)cc(O)c1,1.48% [at 35.3 µM]
7,CCC(=O)Nc1cccc(N)c1,5.73%
8,O=C(O)CCNC(=O)c1ccc(N=Nc2ccc(O)c(C(=O)O)c2)cc1,-0.852% [at 35.3 µM]
9,C[C@H]1O[C@@H](n2cc(F)c(=O)[nH]c2=O)[C@H](O)[C@@H]1O,12.6% [at 35.3 µM]
10,CC/C=C\CCCCO,1.78%
11,CC1=CC(C)C(C=O)C(C)C1 (stereo not given),13.7%
12,COC(=O)CCCC(=O)O,27.7%
13,OCc1ccccn1,1.33% [at 35.3 µM]
14,NCCN1CCNC1=O,7.93%
15,CCCCOCC(C)OCC(C)O (stereo not given),-2.56%
16,COC(=O)[C@H]1[C@H]2C[C@@H]3c4[nH]c5cc(OC)ccc5c4CCN3C[C@H]2C[C@@H](OC(=O)COc2ccc(OC)cc2)[C@@H]1OC,-10.2% [at 35.3 µM]
17,NS(=O)(=O)c1cc2c(cc1Cl)NC(CSCc1ccccc1)=NS2(=O)=O,-0.106% [at 35.3 µM]
18,CN(C)CCn1nnnc1SCC1=C(C(=O)O)N2C(=O)[C@@H](NC(=O)Cc3csc(N)n3)[C@H]2SC1,7.22% [at 35.3 µM]
19,C[C@H](O)C(=O)Nc1c(I)c(C(=O)NC(CO)CO)c(I)c(C(=O)NC(CO)CO)c1I,2.96% [at 35.3 µM]
20,CCCCC1CCCCC(=O)O1 (stereo not given),2.55%
